This is part of a sample that, as a whole, favours compounds with a hit. Of some 79,000 tested, about 15% had one in any assay. The source made the active and inactive calls. Cut-off read from the data, not from the text of the source: active = growth inhibition above about 70%; inactive = the rest. Where a SMILES comes first, the peptide text is derived from it. The star is where a group is joined. Trt = c1ccc(C(c2ccccc2)(c2ccccc2)*)cc1; Cbz = O=C(OCc1ccccc1)*
How the values were obtained:
[1] = NCI Yeast Anticancer Drug Screen. Data for the rad50 strain (AID 155);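 note: 0% = growth of vehicle-only cultures of the same strain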; details: S. cerevisiae rad50 strain growth inhibition, active compounds read high
Method in brief: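 Cells are treated with compound, grown, and their growth is then scored against vehicle-only cultures of the same repair-deficient yeast strain.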

[2] = NCI Yeast Anticancer Drug Screen. Data for the mec2-1 strain (AID 157); details: S. cerevisiae mec2-1 strain, active compounds read high
Method in brief: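 mec2-1 yeast strain, carrying an alteration in DNA damage repair or cell cycle control, was exposed to compounds; growth inhibition was measured relative to vehicle-treated controls.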

[3] = NCI Yeast Anticancer Drug Screen. Data for the sgs1 mgt1 strain (AID 161);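 note: 0% = growth of cultures given vehicle only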; details: S. cerevisiae sgs1 mgt1 strain, active compounds read high
Method in brief: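 Compounds are added to genetically altered yeast, and growth is compared with cultures given vehicle alone to give percent inhibition.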

[4] = NCI Yeast Anticancer Drug Screen. Data for the cln2 rad14 strain (AID 165);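 note: 0% = growth equal to vehicle treated cultures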; details: S. cerevisiae cln2 rad14 strain, active compounds read high
Method in brief: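 Yeast carrying cln2 and rad14 alterations (cell cycle control and DNA damage repair) were exposed to compounds. Growth inhibition was measured against vehicle-treated controls.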

[5] = NCI Yeast Anticancer Drug Screen. Data for the bub3 strain (AID 167); details: S. cerevisiae bub3 mutant strain, active compounds read high
Method in brief: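 Part of a panel of yeast mutants defective in DNA damage repair or cell cycle regulation. Each strain is grown with compound, and inhibition is calculated relative to solvent-treated cultures.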

[6] = NCI Yeast Anticancer Drug Screen. Data for the mlh1 rad18 strain (AID 175); details: S. cerevisiae mlh1 rad18 strain growth inhibition, active compounds read high
Method in brief: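 Growth inhibition of the yeast strain was measured after compound exposure and expressed relative to vehicle-treated controls. The strain carries defined defects in DNA damage repair.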

[7] = at 5.0 µM (retest, dose inferred, filed as 0.5)
[8] = at 50.0 µM (retest, dose inferred, filed as 5.0)

Measured: growth inhibition

CC(=O)OC1(C)C(=C(Cl)Cl)C2c3ccccc3C1c1ccccc12 (stereo not given)
active: [1]; [8] 91% | [1]; at 50.0 µM 92.7% | [2]; [8] 88% | [2]; at 50.0 µM 82.2% | [3]; [8] 92% | [3]; at 50.0 µM 94.3% | [4]; [8] 89% | [5]; [8] 93% | [5]; at 50.0 µM 93.2% | [6]; [8] 91% | [6]; at 50.0 µM 93.8%
inactive: [1]; [7] 0% | [2]; [7] 19% | [3]; [7] 2% | [4]; [7] 7% | [4]; at 50.0 µM 64.4% | [5]; [7] -4% | [6]; [7] 10%

CCOC(=O)NC(c1ccc(C(NC(=O)OCC)P(=O)(O)NC23CC4CC(CC(C4)C2)C3)cc1)P(=O)(O)NC12CC3CC(CC(C3)C1)C2 (stereo not given)
active: [2]; at 50.0 µM 84.2% | [3]; at 50.0 µM 81% | [4]; at 50.0 µM 71.8% | [5]; at 50.0 µM 91% | [6]; at 50.0 µM 76.4%
inactive: [1]; [7] -8% | [1]; [8] -6% | [1]; at 50.0 µM 60.4% | [2]; [7] 5% | [2]; [8] -10% | [3]; [7] -8% | [3]; [8] -24% | [4]; [7] -30% | [4]; [8] -2% | [5]; [7] 13% | [5]; [8] -7% | [6]; [7] -31% | [6]; [8] -21%

COc1ccccc1C1SC(c2ccccc2)(c2ccccc2)OC1=O (stereo not given)
active: [1]; at 50.0 µM 84.6% | [3]; at 50.0 µM 80.2% | [4]; at 50.0 µM 84.8% | [5]; at 50.0 µM 85.9% | [6]; at 50.0 µM 80.9%
inactive: [1]; [7] -2% | [1]; [8] -9% | [2]; [7] -2% | [2]; [8] -4% | [2]; at 50.0 µM 50.1% | [3]; [7] 12% | [3]; [8] -2% | [4]; [7] -2% | [4]; [8] -7% | [5]; [7] -1% | [5]; [8] 16% | [6]; [7] 0% | [6]; [8] -6%

CCCN(CCC)C(=S)N/N=C(/C)c1ccccc1O
inactive: [1]; [7] -8% | [2]; [7] -29% | [3]; [7] -29% | [4]; [7] -26% | [5]; [7] -58% | [6]; [7] -23%
active: [1]; [8] 98% | [1]; at 50.0 µM 77.8% | [2]; [8] 98% | [2]; at 50.0 µM 85.7% | [3]; [8] 97% | [3]; at 50.0 µM 87.2% | [4]; [8] 97% | [4]; at 50.0 µM 86.8% | [5]; [8] 98% | [5]; at 50.0 µM 89% | [6]; [8] 98% | [6]; at 50.0 µM 90.8%

COc1cc(C(=O)NC(CCC(=O)O)C(=O)O)ccc1N(C)Cc1cnc2nc(N)nc(N)c2n1 (stereo not given)
active: [1]; at 50.0 µM 89.8% | [2]; [8] 93% | [2]; at 50.0 µM 97.2% | [3]; at 50.0 µM 83.8% | [6]; at 50.0 µM 74.1%
inactive: [1]; [7] -4% | [1]; [8] 66% | [2]; [7] -3% | [3]; [7] -7% | [3]; [8] 44% | [4]; [7] 2% | [4]; [8] -10% | [4]; at 50.0 µM -21.4% | [5]; [7] -6% | [5]; [8] -6% | [5]; at 50.0 µM 40.4% | [6]; [7] -51% | [6]; [8] 29%

FC(F)(F)c1[nH]nc(-c2cc3ccccc3o2)c1N=NN1CCOCC1
active: [1]; [7] 99% | [1]; [8] 99% | [1]; at 50.0 µM 99.2% | [2]; [7] 100% | [2]; [8] 99% | [2]; at 50.0 µM 99.5% | [3]; [7] 100% | [3]; [8] 99% | [3]; at 50.0 µM 99.5% | [4]; [7] 99% | [4]; [8] 99% | [4]; at 50.0 µM 99.6% | [5]; [7] 100% | [5]; [8] 99% | [5]; at 50.0 µM 99.5% | [6]; [7] 100% | [6]; [8] 99% | [6]; at 50.0 µM 99.5%

C/C=C/CC(C/C=C/C)C1CC[N-]CC1.C/C=C/CC(C/C=C/C)C1CC[N-]CC1.[Cl][Pt+2]([Cl])([Cl])[Cl]
inactive: [1]; [7] 8% | [2]; [7] -62% | [3]; [7] 3% | [4]; [7] 4% | [4]; [8] 58% | [5]; [7] -3% | [6]; [7] 7%
active: [1]; [8] 88% | [1]; at 50.0 µM 97.3% | [2]; [8] 78% | [2]; at 50.0 µM 98.8% | [3]; [8] 91% | [3]; at 50.0 µM 98.8% | [4]; at 50.0 µM 97.7% | [5]; [8] 85% | [5]; at 50.0 µM 98% | [6]; [8] 88% | [6]; at 50.0 µM 98.6%

C1CSCCCSCCCSCCCSCCCSC1
inactive: [1]; [7] 17% | [1]; [8] 24% | [1]; at 50.0 µM 31.2% | [2]; [7] 8% | [2]; [8] 17% | [2]; at 50.0 µM 21.4% | [3]; [7] 7% | [3]; [8] 20% | [3]; at 50.0 µM 27.5% | [4]; [7] 9% | [4]; [8] 22% | [4]; at 50.0 µM 47.4% | [5]; [7] 22% | [5]; [8] 28% | [5]; at 50.0 µM 25.1% | [6]; [7] 15% | [6]; [8] 36% | [6]; at 50.0 µM -10.8%

CCCCCCCCCCCCCCCCC1CCc2ccccc21 (stereo not given)
active: [3]; at 50.0 µM 79.4% | [4]; at 50.0 µM 89.8% | [5]; at 50.0 µM 75.8% | [6]; at 50.0 µM 86%
inactive: [1]; [7] 4% | [1]; [8] 4% | [1]; at 50.0 µM 56.8% | [2]; [7] -2% | [2]; [8] -6% | [2]; at 50.0 µM 64.3% | [3]; [7] 11% | [3]; [8] 13% | [4]; [7] 23% | [4]; [8] 28% | [5]; [7] 38% | [5]; [8] 39% | [6]; [7] -2% | [6]; [8] 11%

COC(=O)C(CSC(c1ccccc1)(c1ccccc1)c1ccccc1)NC(=O)C(CC(N)=O)NC(=O)OCc1ccccc1 (stereo not drawn) (Cbz-Asn-Cys(Trt)-OMe; configuration not given here)
inactive: [1]; [7] 32% | [2]; [7] 13% | [2]; at 50.0 µM 68.2% | [3]; [7] 17% | [4]; [7] 27% | [5]; [7] 15% | [5]; at 50.0 µM 68.8% | [6]; [7] 27% | [6]; at 50.0 µM 68.9%
active: [1]; [8] 84% | [1]; at 50.0 µM 73.5% | [2]; [8] 89% | [3]; [8] 94% | [3]; at 50.0 µM 72.5% | [4]; [8] 94% | [4]; at 50.0 µM 72% | [5]; [8] 94% | [6]; [8] 88%
